mHTT CaM bind: mutant huntingtin-calmodulin interaction inhibitors – biochemical, AlphaScreen, primary screen; P42858; AlphaScreen His-mHTT/GST-CaM binding, luminescence; inhibition, % at 15 µM; 190,000 tested, 3.6% active;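 further: 0% = both proteins with DMSO and 100% = one protein alone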
Pf apPOL block: Pf-apPOL inhibitors, biochemical, fluorescence | 210,000 tested, 0.25% active | Recombinant Pf-apPOL, molecular beacon fluorescence, 1.5 h | Plasmodium falciparum apicoplast DNA polymerase (apPOL) | AID 1794808, 2022 | inhibition, % at 10 µM
Numbers without * were called inactive; . = no result given; + = active, no number. Rows were chosen to be rich in hits. Some 3.5% of all compounds tested hit in one or more screens of this group. No stated cut-off is given here; in the data, active means inhibition above about 50%; inactive means the rest.

SMILES	mHTT CaM bind	Pf apPOL block
COc1ccc(/C=C2\SC(=N)N(c3nonc3N)C2=O)cc1	-1.0	-5.8
Cc1ccc(-c2cc(N3CCN(C(=O)NC(C)C)CC3)ncn2)cc1	-9.2	-5.6
CCC(=O)N1CCN(c2nc(CN3CCOCC3)cs2)CC1	-0.9	-0.6
COc1ccc(CNC(=O)c2ccn3c(-c4cc(F)cc(F)c4)nnc3c2)cc1	-1.0	-2.8
Cc1ccc2c(c1)N(Cc1ccccc1)N=C(C(=O)N1CCCCC1)S2(=O)=O	1.8	-3.2
Cn1cc2c(c1-c1ccccc1)c(=O)n(C)c(=O)n2C	-1.0	-3.7
COc1ccc(-c2cnnn2-c2ccc(NC(=O)c3ccc4c(c3)OCO4)cc2)cc1	15.0	-3.6
CC(C)c1ccc(NC(=O)c2ccc(-c3nc4cccnc4n(C)c3=O)cc2)cc1	-4.9	-0.9
COc1ccccc1C(=O)N1CCC(COc2ccc(C(=O)N3CCCCC3)cc2)CC1	-2.5	-5.7
Cc1ccc(NS(=O)(=O)c2ccc(Cl)cc2)cc1	-21.6	5.1
C=CCn1c(SCC(=O)Nc2ccc(F)cc2)nnc1-c1cccc(OC)c1	-2.4	-11.1
C[C@H](c1ccccc1)N1C[C@@H](COCc2ccccc2)Oc2cc(N3CC[C@@H](N(C)C)C3)ccc2S1(=O)=O	100.2*	-4.3
COc1cc([N+](=O)[O-])cc2c1NC(c1ccc(Cl)cc1)C1CC=CC21 (centres undefined)	38.0	8.7
O=C(O)c1ccc(F)c(S(=O)(=O)Nc2cc(F)ccc2F)c1	-2.0	-6.6
O=C(Nc1ccc(F)cc1)c1cccc2[nH]cc(CN3CCSCC3)c12	12.4	-2.2
CC(=O)N(CCN1CCOCC1)c1nc2c(C)cc(Cl)cc2s1	9.9	-0.7
O=C1CC(c2ccccc2)CC2=C1C(c1ccc(Cl)c([N+](=O)[O-])c1)Nc1ccccc1N2 (centres undefined)	84.0*	1.6
COc1ccccc1CNC(=O)C1c2ccccc2CC(=O)N1Cc1ccccc1 (centres undefined)	99.8*	1.1
Cc1c(C(=O)NN)nnn1-c1nonc1N	-6.6	.
CCC(=O)Nc1cccc(NC(=O)c2sc3ccccc3c2Cl)c1	56.0*	-10.2
O=C1C2C3c4ccccc4C(c4ccccc43)C2C(=O)N1CCc1c[nH]c2ccccc12 (centres undefined)	100.3*	-89.3
COc1cccc(C2C3=C(CCCC3=O)OC3=C2C(=O)CCC3)c1OC	0.5	-0.4
COc1ccccc1-n1nc(C(=O)N2CCC(C)CC2)c2ccccc2c1=O	-5.0	0.4
O=C(c1ccc(F)c(F)c1)N1CCCN(Cc2nc3ccc(Cl)cc3o2)CC1	60.1*	-7.2
C=CCn1ccc2ccn(CC(=O)N3CCOCC3)c(=O)c21	-4.0	-2.7
SMILES	mHTT CaM bind	Pf apPOL block
O=C(c1ccc(N2CCc3ccccc32)c([N+](=O)[O-])c1)N1CCC2(CC1)OCCO2	77.0*	-6.2
O=C(OCc1cn([C@H]2C[C@H](c3ccc(Cl)cc3)N(Cc3cccs3)C[C@@H]2O)nn1)c1ccccc1	33.5	-1.7
COCOCCn1cc(CN2CCS(=O)(=O)N(Cc3ccc(-c4ccccc4)cc3)C(C(C)C)C2=O)nn1 (centres undefined)	54.5*	-21.8
O=[N+]([O-])c1ccc(C=NC2=NN(c3ccccc3)CC2)cc1	59.0*	2.7
CCOc1cc(CNc2ccccc2SC)ccc1O	32.2	3.4
Cc1[nH]nc(-c2ccc(O)c(O)c2O)c1Oc1ccccc1	97.3*	-6.3
CC(=O)N1CCC(n2c(C)nc(C(=O)Nc3ccc(Oc4ccccc4)cc3)c2C)CC1	51.6*	-1.6
CC(=O)C1=C(C)NC(SCC(=O)c2ccccc2)=C(C#N)C1c1ccccc1Cl (centres undefined)	-57.2	-2.7
O=C(NCCn1ccc2ccccc21)c1c(F)cccc1F	-2.0	-0.4
Cc1cc(=O)[nH]c(-c2ccccn2)n1	.	-49.3
O=C(Nc1ccc2c(c1)OCO2)C1CCCN(c2cn[nH]c(=O)c2)C1 (centres undefined)	62.6*	-1.7
CC(=O)Nc1ccc(N2C(=O)/C(=C/c3ccc(Cl)cc3)C=C2c2ccccc2)cc1	31.0	-1.0
Cc1ccc(Br)cc1N1CCC(C(=O)NC2CC2)C1=O (centres undefined)	-3.0	-1.4
Cc1nc(Cn2cccc2C(=O)Nc2ccc(Cl)cc2)no1	0.6	-11.6
CCOc1cc(C=C2C(=O)c3ccccc3C2=O)cc(Br)c1O	66.0*	-4.4
COc1cccc(C2C=C(c3cccc(Br)c3)Nc3ncnn32)c1 (centres undefined)	59.0*	-6.2
O=C(CSc1ncccn1)Nc1nccs1	-17.3	-0.6
O=C(NCCCNCCCNC(=O)c1ccc(/C=N/O)nc1)c1ccc(/C=N/O)nc1	+	-2.6
CCN(CC)C(=O)c1cc2cc3ccc(Cl)cc3nc2o1	4.0	-2.9
O=C(Nc1c2c(nn1-c1cccc(Cl)c1)CSC2)c1ccc(Br)o1	10.0	-3.7
Cc1nc2sccn2c(=O)c1NC(=O)c1ccc(Br)cc1	-4.1	-1.6
N#CC(=CNc1ccc2c(c1)OCCO2)S(=O)(=O)c1ccc(C(F)(F)F)cn1	.	-7.5
COc1ccccc1CN1CCc2nc(N3CCN(c4ccccc4F)CC3)ncc2C1	9.8	0.7
O=C(NC1CC1)C1CCN(C(=O)Nc2cccs2)CC1	15.3	-4.2
O=C1NC(=Nc2ccccc2)S/C1=C/c1cc(Br)ccc1O	55.0*	-41.3
SMILES	mHTT CaM bind	Pf apPOL block
COc1ccc(OC)c(NC(=O)c2coc(=O)c3ccccc23)c1	20.0	2.5
Clc1ccc(C=Nc2ccc3c(c2)OCCOCCOCCOCCO3)c(Cl)c1	5.0	-1.2
COc1ccc(OC)c(/C=C2/SC(c3ccccc3)=NC2=O)c1	10.0	-2.7
COc1c(C(=O)NCc2ccc(C)o2)sc2cc(Cl)ccc12	-7.2	-3.6
O=[N+]([O-])C(=C1NCCCN1)C(SCCO)=C(Cl)Cl	-3.0	2.0
CCCn1cnc2ccc(-c3noc(Cc4cccs4)n3)cc21	23.1	-5.9
Cc1ccc(-c2ccc([C@H]3[C@@H]4C=CCC[C@@]4(C)C(=O)N3Cc3ccccc3)c(F)c2)cc1	13.2	-0.4
CCC(C)NC(=O)Cn1c(=O)n(-c2ccc(F)cc2)c(=O)c2sccc21 (centres undefined)	3.0	-5.2
COCCN1C(=O)Cc2ccccc2C1C(=O)NCCC(C)C (centres undefined)	-3.9	-3.8
COc1cc(/C=C2\Sc3ccccc3C2=O)ccc1OCC#N	12.0	2.0
N#C/C(=C/c1ccccc1Cl)c1ccccc1	-33.9	.
COc1ccc(NC(=O)c2sc3nc4c(c(-c5ccc(C)o5)c3c2N)CCCC4)cc1	69.0*	-3.1
COc1ccc(C2CC(O)(c3ccccc3)Oc3cc(C)c(Cl)c(C)c32)cc1 (centres undefined)	89.3*	-2.7
N#Cc1ccc(/C=C2/SC(=Nc3ccccc3Cl)NC2=O)cc1	35.0	2.5
COc1ccccc1Oc1ccc(S(=O)(=O)NCc2ccco2)cc1	-13.4	-10.2
CCOC(=O)c1cnc2nc(C)ccc2c1Nc1ccc(Cl)cc1	65.7*	-8.4
O=C(c1cc(F)ccc1O)C1CCNCC1	1.7	-3.4
CC(C)C(=O)OCCCN1C(=O)CCC12CCC(c1ccccc1)CC2 (centres undefined)	69.5*	-9.3
COc1cc(C)c(C)cc1S(=O)(=O)NCCCc1ccc(N(C)C)cc1	56.8*	-7.6
Cn1cc(Br)c(C(=O)O)n1	-9.9	.
